Measurements as given in ChEMBL document CHEMBL3988442, “University of Dundee, Small-Polar-MMV Screening Library” (2021).
In all, about 48,000 compounds went through this assay and about 13,000 (27%) showed an effect of 50% or more. Some of the results follow.

test system: Wolbachia pipientis; experiment: Anti-Wolbachia Cell-Based Screen; assay type: functional; set-up: scale not given: in the data most compounds retested in dose-response had high values; details: 5 µM

SMILES | Percent Effect
O=C(CCn1cnnc1)N1CCCC(c2ncc[nH]2)C1 (stereo not drawn) | -20.34%
CC1CCN(CC2CCCN(C(=O)Nc3ccccn3)C2)CC1 (stereo not drawn) | -7.919%
COc1ccc(C(=O)N2CCC(Oc3ccccc3)(C(=O)O)CC2)o1 | -6.202%
COc1cc(C(C)=O)ccc1SCC(=O)Nc1ccccn1 | -8.38%
CCOCC1CN(C(=O)C2=CCCC2)Cc2cnn(C)c21 (stereo not drawn) | 94.04%
Cn1cc(CN2CCc3nc4ccccc4c(=O)n3CC2)cn1 | 97.31%
Cc1cccnc1C(NC(=O)CNC(=O)c1ccoc1C)C(C)C (stereo not drawn) | -9.405%
CCCc1nc(CN2CCCC2Cn2cncn2)cs1 (stereo not drawn) | 0.1257%
Cn1cc(C2CCCN2C(=O)c2cnc(-c3ccccn3)s2)cn1 (stereo not drawn) | 99.88%
CC(=O)NCC(=O)NCC1Cn2nnc(-c3cccc(F)c3)c2CO1 (stereo not drawn) | -8.609%
O=C1N(Cc2ccc(F)c(F)c2)CCCC12CCN(C1CCSCC1)C2 (stereo not drawn) | -6.504%
O=C(Cc1cc(-c2ccc3c(c2)OCCO3)on1)NCc1ccccn1 | 5.76%
COC(=O)N1CCc2ccccc2C1C(=O)NCc1cccs1 (stereo not drawn) | 1.281%
CCCN(Cc1nccn1C)C(=O)C(CC)Nc1cccc(OC)c1 (stereo not drawn) | -30.45%
CCOc1ccc(CC(=O)N(CCC(=O)OC)CC2CCCO2)cc1 (stereo not drawn) | 5.007%
NC(=O)c1ccc(CN2CCCC(N3CCCC3)C2)cc1 (stereo not drawn) | -7.606%
Cc1cccc(OCC(=O)N(C)C2CCN(CC3CCOC3)CC2)c1 (stereo not drawn) | -8.689%
CCOCC1CC2(CCN(Cc3ccccn3)CC2)CO1 (stereo not drawn) | -6.984%
Cc1ccccc1CN1CCC(CNC(=O)Cn2cncn2)CC1 | 9.92%
c1cc2c(cc1CN1CCC(Cc3noc(C4CC4)n3)CC1)OCCO2 | 75.34%
CC(C)(C)c1cc(=O)n2c(n1)SCC(C(=O)NCc1cccs1)C2 (stereo not drawn) | 98.61%
Cn1nccc1CCC(=O)N1CCCC(Cc2cccnc2)C1 (stereo not drawn) | 92.49%
CCNc1cc2c(nn1)CCN(C(=O)C1Cc3ccccc3O1)C2 (stereo not drawn) | -6.016%
Cc1nc(CNCC2CCCN2c2cccnn2)oc1C (stereo not drawn) | -10.17%

SMILES | Percent Effect
Cc1nc(C)n(CC2CCCN(Cc3cc(C#N)ccc3F)C2)n1 (stereo not drawn) | 126.4%
COCC1CC2(CCN(C(=O)c3cc(C)oc3C)CC2)CN1C(C)C.O=C(O)C(F)(F)F (stereo not drawn) | 17.98%
CC1CN(C(=O)Nc2cc(C(F)(F)F)c[nH]c2=O)CCO1 (stereo not drawn) | 83.43%
Cc1cc(CNC(=O)NCCOc2ccc(F)c(F)c2)on1 | -11.19%
O=C(NCCN1CCCCC1)c1ccn(-c2ccccc2)n1 | 106.8%
CN1CCC(N[C@@H]2CO[C@H](CNC(=O)c3cccs3)[C@H]2O)CC1 | -3.68%
CN(C)CCCNCC1CCOC(C)(C)C1 (stereo not drawn) | 84.35%
COCCn1cc(C(=O)N2CCCC2c2cccs2)c2ccccc21 (stereo not drawn) | 20.58%
Nc1cc2c(nn1)CCN(C(=O)c1ccc(-c3ccco3)[nH]c1=O)C2 | 1.419%
c1sc(C2CCCCC2)nc1CN1CCn2c(nnc2C2CC2)C1 | 99.95%
COc1ccc(OCc2nc(C(=O)N3C[C@H](O)[C@@H](N(C)C)C3)co2)cc1 | -35.76%
CN(Cc1ccsc1)C(=O)Nc1cccc(N2CCOC2=O)c1 | 1.632%
c1c[nH]c(CN2CCCC(Cc3ccc(NC4CCCC4)nn3)C2)n1 (stereo not drawn) | 81.53%
O=C1CC2(CCN(Cc3ccc(-c4ccn[nH]4)s3)CC2)CN1 | -9.036%
Cc1nc(CN(C)S(=O)(=O)c2ccccc2C(F)(F)F)no1 | 2.399%
Cn1cc(CN2CCc3c(COCC4CC4)cncc3C2)cn1.O=C(O)C(F)(F)F.O=C(O)C(F)(F)F | 4.622%
CN(C)C(=O)CCc1cncc(C2CCCN2Cc2ccccn2)n1 (stereo not drawn) | 97.92%
Cn1ccnc1CN1CCN(Cc2cc(C#N)ccc2F)CC1 | 0.8662%
Cc1cc(C)c2ncn(CC(C)(C)CO)c(=O)c2c1 | 2.019%
Cc1occc1C(=O)N1CCCS1(=O)=O | 102.9%
COC(=O)c1ccc2c(-c3ccnc(NCCO)n3)c[nH]c2c1 | 85.03%
Cc1cc(C)n(-c2ccc(N3CCCSCC3)nc2)n1 | 0.3589%
COCCN(Cc1coc(-c2ccc(OC)cc2)n1)C1CC1 | 2.104%
COc1cccc(CN(C)C(=O)CN2CCN(c3nccn3C)CC2)c1 | 6.217%

SMILES | Percent Effect
NC(=O)N1CC[C@H]2CO[C@H](CNC(=O)c3ccnnc3)[C@H]2C1 | -2.645%
Cc1cccc(C(C(=O)NCCCc2ccncc2)N(C)C)c1 (stereo not drawn) | -9.46%
CC(=O)N1CC[C@H]2[C@H](C[C@@H](CN3CCCC3)N2c2nccs2)C1.O=C(O)C(F)(F)F.O=C(O)C(F)(F)F | 95.98%
N#Cc1cccc(Oc2ccc(CN3CCCC3)cc2Cl)n1 | 1.122%
Cn1ccnc1CN1C[C@@H](CN2CCC(CO)CC2)[C@@H](CO)C1 | -24.97%
CNc1nc(C(=O)N2CCCCC2c2ccc(CN(C)C)cc2)cs1 (stereo not drawn) | -11.93%
Cc1cnn(CC2CCCN2Cc2nc3ccccc3nc2C)c1 (stereo not drawn) | 3.797%
CCN(Cc1noc(C2CCC2)n1)C(=O)CCc1cc2n(n1)CCNC2 | -16.19%
Cn1cnc2c1C(C(=O)N1CCOCC1)N(C(=O)c1ccccc1)CC2 (stereo not drawn) | 1.78%
O=C1CN(Cc2nnc(-c3ccc(Br)o3)o2)CCN1 | -7.381%
COC(=O)NCCC(=O)NC(c1ccc(Cl)cc1)C(F)(F)F (stereo not drawn) | -2.05%
Cc1cccc(CS(=O)(=O)c2nnc(N3CCOCC3)s2)c1 | -9.139%
COC1CCN(CCNC(=O)NCC(C)c2cccc(C)c2)CC1 (stereo not drawn) | 5.114%
CC(=O)Nc1ccc2nc(-c3nccn3CC(C)(C)CO)ccc2c1 | 3.908%
Cc1c(C)c(C)c2[nH]c(-c3cn(C4CCNCC4)nn3)nc2c1C | 5.399%
CCN(CC)CC(=O)N1CCN(CCc2ccncc2)CC1 | -8.418%
Cc1nc(CN2CCN(CC3CCOC3)Cc3cccnc32)cs1.O=C(O)C(F)(F)F.O=C(O)C(F)(F)F.O=C(O)C(F)(F)F (stereo not drawn) | -0.3757%
CC(=O)NCCNC(=O)c1cnc(C(C)(C)C)s1 | 109.1%
Cc1cc(CN2CCN(CC(O)c3ccccc3)CC2)no1 (stereo not drawn) | -10.98%
CCS(=O)(=O)N1CCC2(CC1)CN(Cc1ccccn1)C(=O)CO2.O=C(O)C(F)(F)F | -5.616%
COCC(=O)N1CC[C@H]2C[C@H](c3nnc(C4CC4)o3)O[C@@H]2C1 | 59.46%
COCCN1CCCC(O)(CN2CCCN(c3ncccn3)CC2)C1=O (stereo not drawn) | -4.112%
CCCS(=O)(=O)c1ccc(N2CCN(Cc3ccccc3)CC2)nn1 | 5.683%
CCN1CCO[C@@H]2CN(S(=O)(=O)c3cccs3)CC[C@@H]2C1.O=C(O)C(F)(F)F | 101.9%

SMILES | Percent Effect
O=C1NCCCCC1NC(=O)N1CCCc2cc(F)ccc21 (stereo not drawn) | -6.196%
CC(C)C(=O)N1CCc2c(CN(C)Cc3ccco3)cncc2C1.Cl.Cl | 107%
O=C(N1CCOCC1)N1CCN(c2ccnc3ccsc23)CC1 | 30.34%
Cc1ccc(-c2nc(CN3CCN(S(=O)(=O)N(C)C)CC3)cs2)o1 | 2.093%
Cc1cc(N2CCC3(CCCN(CCO)C3=O)C2)nc2ccccc12 (stereo not drawn) | 93.99%
Cc1ncc(C)c(N2CCC(Cc3ccc(Cl)cc3)(C(=O)O)CC2)n1 | -13.5%
CS(=O)(=O)N1C[C@H](C(=O)Nc2cccnc2)[C@@H]2CCO[C@@H]2C1.O=C(O)C(F)(F)F | -6.028%
Cc1cccc(CN2CCCC2c2cccc(CCC(=O)O)n2)c1 (stereo not drawn) | 96.42%
CN(Cc1cccnc1)C[C@@H]1OC[C@H]2CN(Cc3ccco3)CC[C@H]21.O=C(O)C(F)(F)F.O=C(O)C(F)(F)F.O=C(O)C(F)(F)F | 9.505%
CN(C)S(=O)(=O)N1CC[C@@H]2CN(Cc3cnn(C)c3)C[C@@H]2C1 | -2.262%
Cc1c(Br)cccc1C(=O)NCCC1CCCNC1.Cl (stereo not drawn) | 6.591%
c1ncc2c(n1)CN(c1ncnc3[nH]ccc13)CC2 | 97.2%
CS(=O)(=O)Cc1nc(CN2CCc3ccccc3CC2)cs1 | 14.86%
CCC(NC(=O)C1CCN(S(=O)(=O)N(C)C)CC1)c1ccc(C)c(C)c1 (stereo not drawn) | -8.706%
Cc1ccccc1S(=O)(=O)NC(=O)C1(c2cccc(Cl)c2)CC1 | 3.29%
COC1CCCN(C(=O)Nc2nc(C)n(C)n2)C1 (stereo not drawn) | -6.454%
COc1c(F)cc(CN2CCCC3(CC2)CNC(=O)O3)cc1Cl (stereo not drawn) | -2.576%
CCc1ncc2c(n1)CN(C(=O)CNC(=O)c1ccccc1)C2 | 27.82%
O=C(Cc1cccc(Cl)c1)N[C@@H]1CCNC[C@H]1O | 4.451%
Cc1cc(C(=O)N2CCCC3(COCCN(c4ccccc4)C3)C2)[nH]n1 (stereo not drawn) | -3.26%
Cc1c[nH]c(C2CCCN(Cc3ccccc3C(=O)O)C2)n1.O=CO (stereo not drawn) | 102.4%
